Whole data set: some 81,000 sequences, median “one-hybrid fitness for binding NBS DNA” near -0.1, cut for the highest 2% near 0.36. Only a selection was taken, and the highest values are over-represented in it overall.
B1: Caulobacter ParB omega fusion; a variant is named by its letters at X, in order, B8GW30 (parent)
chain: MESVVVGEPGMSEGRRGLGRGLSALLGEVDAAPAQAPGEQLGGSREAPIEILQRNPDQPRRTFREEDLEDLSNSIREKGVLQPILVRPSPDTAGEYQIVAGERAWRAAQRAGLKTVPIMVRELDDLAVLEIGIIENVQRADLNVLEEALSYKVLMEKFERTQENIAQTIGKSXSHVANXMRLLXLPDEVQSYLVSGELTAXHARAIAAAADPVALAKQIIEGGLSVRETEALARKAPNLSAGKSKGGRPPRVKDTDTQALESDLSSVLGLDVSIDHRGSTGTLTITYATLEQLDDLCNRLTRGI

Variants of: B1
Assay: one-hybrid fitness for binding NBS DNA (the Noc-binding site; scaled: cognate 1, non-cognate 0); higher = stronger binding
Conditions: with NBS DNA site
Outline: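 Bacterial one-hybrid selection in E. coli USO rpoZ- hisB- pyrF- with a HIS3 reporter carrying the site 19 bp from the promoter, screening Caulobacter ParB libraries with four specificity codons randomised (NNS). Cells grew 48 hours at 37°C on M9-minus-histidine plus 0.1 mM IPTG and 5 mM 3-AT. Plasmids before and after selection were Illumina-sequenced, three replicate libraries pooled, and variants under 10 reads dropped. Fitness is the log change in variant-to-wild-type read ratio, rescaled to cognate 1, non-cognate 0.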

| Variant | one-hybrid fitness for binding NBS DNA |
| --- | --- |
| AGGD | ≤ 0.2 |
| QTAP | ≤ 0.2 |
| QTAN | 0.217 |
| QTFK | ≤ 0.2 |
| QTAM | 0.233 |
| QTAD | ≤ 0.2 |
| QTAS | 0.51 |
| QTAH | 0.401 |
| QTFN | ≤ 0.2 |
| QTFS | 0.391 |
| YQLR | ≤ 0.2 |
| LRHP | ≤ 0.2 |
| REPM | ≤ 0.2 |
| TKNF | ≤ 0.2 |
| SEEG | ≤ 0.2 |
| RKVT | 0.512 |
| RKKQ | 0.242 |
| RPVT | ≤ 0.2 |
| RKKG | 0.227 |
| RKKT | 0.691 |
| RKVP | ≤ 0.2 |
| ILKV | ≤ 0.2 |

| Variant | one-hybrid fitness for binding NBS DNA |
| --- | --- |
| VPFY | ≤ 0.2 |
| KCAR | ≤ 0.2 |
| KPAR | ≤ 0.2 |
| NRFR | ≤ 0.2 |
| DRFR | ≤ 0.2 |
| KRAR | 0.541 |
| KRFR | 0.469 |
| STSG | ≤ 0.2 |
| QRKV | 0.588 |
| QAVV | ≤ 0.2 |
| QKCV | ≤ 0.2 |
| QRVV | 0.272 |
| QRPV | ≤ 0.2 |
| QCKV | 0.479 |
| QAQV | ≤ 0.2 |
| QKKV | 0.406 |
| QPKV | ≤ 0.2 |
| QLKV | 0.342 |
| QKVV | ≤ 0.2 |
| QAKV | 0.393 |
| NHES | ≤ 0.2 |
| WMIP | ≤ 0.2 |

| Variant | one-hybrid fitness for binding NBS DNA |
| --- | --- |
| VPEL | ≤ 0.2 |
| KIDS | ≤ 0.2 |
| YGSP | ≤ 0.2 |
| QSKV | 0.398 |
| QTKV | 0.599 |
| QIKV | 0.267 |
| QMKV | 0.424 |
| QTIV | ≤ 0.2 |
| QMNV | ≤ 0.2 |
| QHKV | 0.44 |
| QMVV | ≤ 0.2 |
| QTVV | ≤ 0.2 |
| QSVV | ≤ 0.2 |
| QHVV | ≤ 0.2 |
| QHDV | ≤ 0.2 |
| TFNG | ≤ 0.2 |
| WQMG | ≤ 0.2 |
| FYPI | ≤ 0.2 |
| VPIG | ≤ 0.2 |
| DNCR | ≤ 0.2 |
| MCLS | ≤ 0.2 |
| LFAP | ≤ 0.2 |

| Variant | one-hybrid fitness for binding NBS DNA |
| --- | --- |
| LAIW | ≤ 0.2 |
| QMAA | 0.339 |
| QRFA | 0.494 |
| QSFA | ≤ 0.2 |
| QHAA | ≤ 0.2 |
| QPFA | ≤ 0.2 |
| QRAA | 0.617 |
| QVCG | ≤ 0.2 |
| AEFL | ≤ 0.2 |
| MPNG | ≤ 0.2 |
| KRST | 0.573 |
| DRST | ≤ 0.2 |
| KRGT | 0.537 |
| KCGT | ≤ 0.2 |
| KCHT | ≤ 0.2 |
| KRGH | ≤ 0.2 |
| KCST | ≤ 0.2 |
| KRHP | ≤ 0.2 |
| KRET | 0.501 |
| KPET | ≤ 0.2 |
| KAET | ≤ 0.2 |
| KRHT | 0.651 |
